The results in this text go back to PubChem BioAssay.

Active and inactive are the calls of the source. Unless noted, how the calls were made is not given here.

Assay [1] has as its system XIP peptide (Xip251-270) binding. Briefly: small-molecule binders of XIP peptide, primary screen, biochemical, small-molecule microarray, fluorescence 635/667 nm, 0.1 µg/mL protein (AID 1182). Particulars: fluorescent protein binding, 635 nm; higher = more signal, called active from +8 up or from −8 down unless noted.
In another assay the test system is XIP peptide (Xip251-270). Description: small-molecule binders of XIP peptide, primary screen, biochemical, small-molecule microarray, fluorescence 635/667 nm, 0.5 µg/mL protein (AID 1183). As to conditions: small-molecule microarray binding, fluorescence 635 nm; higher = more signal.
A short description of assay [2]: Plasmodium falciparum growth inhibition, primary screen, strain 3D7, DAPI fluorescence, 100 nL (AID 1184).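 Further: parasites grown inside human red blood cells in medium with human serum.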 As to conditions: P. falciparum 3D7 growth, 3 d, higher = more signal.
Assay [3] concerns the target Homeobox protein Hox-A13 (Mus musculus) (UniProt Q62424). Description: inhibitors of HoxA13-DNA binding, primary screen, biochemical, fluorescence polarization, labeled oligonucleotide (AID 1185). Particulars: 15 min; higher = more signal, called active from +8 up or from −8 down unless noted. Background: Polarisation of emitted light reports the rotation of a fluorescent probe.

Assay [4] can be described thus: inhibitors of hydroxyurea-induced Chk1 phosphorylation, primary screen, imaging, HeLa, phospho-Chk1 antibody, percent positive cells (AID 1186). Particulars: hydroxyurea-induced phospho-Chk1 immunofluorescence imaging, higher = more signal.
Assay [5] can be described thus: inhibitors of hydroxyurea-induced Chk1 phosphorylation, primary screen, imaging, HeLa, phospho-Chk1 nuclear intensity (AID 1187). As to conditions: hydroxyurea-induced phospho-Chk1 immunofluorescence imaging, higher = more signal.

Chain of Homeobox protein Hox-A13 (Mus musculus) (Q62424 whole entry, looked up): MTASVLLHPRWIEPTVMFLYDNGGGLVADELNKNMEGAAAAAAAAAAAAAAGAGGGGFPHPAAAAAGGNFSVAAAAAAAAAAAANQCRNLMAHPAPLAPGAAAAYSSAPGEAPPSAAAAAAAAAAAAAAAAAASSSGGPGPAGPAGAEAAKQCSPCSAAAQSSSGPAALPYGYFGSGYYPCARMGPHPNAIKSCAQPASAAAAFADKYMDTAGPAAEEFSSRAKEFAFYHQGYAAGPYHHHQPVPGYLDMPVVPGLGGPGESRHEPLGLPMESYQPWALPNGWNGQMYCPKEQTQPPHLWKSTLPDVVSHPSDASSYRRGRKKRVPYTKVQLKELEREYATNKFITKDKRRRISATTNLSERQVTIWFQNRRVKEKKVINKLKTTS

Consider `C[C@H]1O[C@H]2C3=C(C(=O)[C@@H]4O[C@@H]4[C@@H]3O)[C@@H]1[C@@H]1[C@@H](C)OC=C3[C@@H](O)[C@H]4O[C@H]4C(=O)[C@]312`, for which the composite z-score is -0.7 (inactive) in assay [1] and 0.938 in the assay on XIP peptide (Xip251-270). Also, the z-score in assay [2] was -1.58; in assay [3], -0.276 (inactive).
With `COC(=O)[C@@]1(Cc2ccccc2)[C@H]2c3cc(C(=O)N(C)C)[nH]c3C[C@H]2CN1C(=O)c1ccccc1`, the composite z-score in assay [1] is 0.665 (inactive); in the assay on XIP peptide (Xip251-270), -0.456. Besides, the z-score in assay [2] is 0.747; in assay [3] it was -3.47 (inactive); in assay [4], -0.493 (inactive); in assay [5] it was -0.73 (inactive).
Consider `COc1cc2c(cc1O)C=[N+](C)CC2`, for which the composite z-score in assay [1] was -1.21 (inactive); with XIP peptide (Xip251-270), -0.417. Also, the z-score in assay [2] is -0.0765; in assay [3] it was -2.14 (inactive); in assay [4], -0.663 (inactive); in assay [5], -0.875 (inactive).
With `C[C@@H]1Cc2c(cnc3c2CN(C)CC3)CO1`, the composite z-score in assay [1] was -0.422 (inactive); in the assay on XIP peptide (Xip251-270), 0.188. The z-score in assay [2] was -0.0396; in assay [3], -2.8 (inactive).
As to `CN1CCC(c2ccc(CO)cc2)=CC1C1CC1` (stereo not drawn), the composite z-score in assay [1] was -0.809 (inactive); in the assay on XIP peptide (Xip251-270), 0.005. In addition, the z-score is -0.0622 in assay [2], -1.39 (inactive) in assay [3], 0.738 (inactive) in assay [4] and 0.657 (inactive) in assay [5].
With `C[C@@H]1OC=C2[C@@H](O)[C@H]3O[C@H]3C(=O)[C@]23[C@H]1[C@H]1C2=C([C@@H](O)[C@H]4O[C@H]4C2=O)[C@@H]3O[C@@H]1C`, the composite z-score in assay [1] is -0.496 (inactive); in the assay with XIP peptide (Xip251-270), -0.465. In addition, the z-score in assay [2] was 0.487; in assay [3] it was -0.299 (inactive).
For `COC(=O)NCC=Cc1nc(CCC=CC(=O)O[C@H]2CC3CC(=O)O[C@@H](C=CCC(C)C)C[C@@H]4CC[C@H](C)[C@@H](C[C@@H](OC)C[C@H](C2)O3)O4)co1`, in that order: 0.0433 (inactive), -1, -1.65 and -2.54 (inactive).
Taken in the same sequence, the figures for `COC(=O)[C@H]1[C@H](c2ccccc2)C(=O)[C@]2(O)c3ccccc3O[C@@]12c1ccccc1` were -0.013 (inactive), 0.364, 0.332 and -0.116 (inactive).
For `COC(=O)[C@H]1C(=O)c2ccccc2O[C@@](C(=O)OC)(c2ccccc2)[C@@H]1c1ccccc1`, in that order: 0.107 (inactive), 0.191, -1.6 and -0.6 (inactive).
For `CCOC(=O)[C@H]1CC=C2C(=O)Oc3ccc(Br)cc3[C@@H]21`, the composite z-score in assay [1] is 0.874 (inactive); with XIP peptide (Xip251-270), 0.694. Besides, the z-score in assay [2] was -0.5; in assay [3] it was -6.05 (inactive); in assay [4] it was 0.439 (inactive); in assay [5] it was 0.286 (inactive).
Turning to `CCCC[C@@H]1C[C@H]1[C@@H](NP(=O)(c1ccccc1)c1ccccc1)c1ccc(Cl)cc1`, the composite z-score in assay [1] is 0.156 (inactive); with XIP peptide (Xip251-270), -0.337. Besides, the z-score in assay [2] was 0.0345; in assay [3], -2.17 (inactive); in assay [4], 0.368 (inactive); in assay [5] it was 0.316 (inactive).
With `CCCc1cc2c(n1CCO)C(C)C1CN(C(=O)c3ccccc3)C(C)(C(=O)OC)C21` (stereo not drawn), the composite z-score in assay [1] is 0.26 (inactive); in the assay on XIP peptide (Xip251-270), 0.719. Besides, the z-score in assay [2] was 0.119; in assay [3], -4.02 (inactive); in assay [4], 1.28 (inactive); in assay [5], 1.1 (inactive).
For the molecule `COC(=O)[C@@]1(Cc2ccc(F)cc2)[C@H]2c3cc(C(=O)N(C)C)[nH]c3C[C@H]2CN1C(=O)c1ccccc1`, the composite z-score in assay [1] is 0.614 [setting not given] (inactive); with XIP peptide (Xip251-270), 0.17. Moreover, the z-score in assay [2] was 0.412; in assay [3], -4.26 [setting not given] (inactive); in assay [4], 1.11 (inactive); in assay [5] it was 0.831 (inactive).
Turning to `CCCc1cc2c(n1Cc1ccco1)C(C)C1CN(C(=O)c3ccccc3)C(C)(C(=O)OC)C21` (stereo not drawn), the composite z-score in assay [1] was 1.32 (inactive); in the assay on XIP peptide (Xip251-270) it was 0.741. In addition, the z-score was 0.0125 in assay [2], -4.51 (inactive) in assay [3], 0.586 (inactive) in assay [4] and 0.875 (inactive) in assay [5].
For `OCc1ccc(C2=CC(C3CC3)N(Cc3sc4ccccc4c3Cl)CC2)cc1` (stereo not drawn), the composite z-score in assay [1] is 1.51 (inactive); in the assay with XIP peptide (Xip251-270), 0.625. The z-score is -3.04 in assay [2], 3.12 (inactive) in assay [3], -0.6 (inactive) in assay [4] and -0.744 (inactive) in assay [5].
In the case of `COC(=O)[C@H]1[C@@H](O)[C@@]2(O)c3c(OC)cc(OC)cc3O[C@@]2(c2ccc(OC)cc2)[C@@H]1c1ccccc1`, the composite z-score is -0.119 (inactive) in assay [1] and 0.914 in the assay with XIP peptide (Xip251-270). Also, the z-score is -1.26 in assay [2] and -0.0317 (inactive) in assay [3].
Taken in the same sequence, the figures for `CCc1cc2c(nc1CC)CCN(CCC(C)=NOC)C2` were 0.341 (inactive), -0.0832, -1.21 and -3.29 (inactive).
As to `COC(=O)C1(C)C=C2C(=C(C)C(=O)C2C)CN1` (stereo not drawn), the results for the composite z-score (in assay [1]; in the assay on XIP peptide (Xip251-270)) were -0.309 (inactive) and -0.628, respectively. In addition, the z-score is -1.06 in assay [2], -3.26 (inactive) in assay [3], 0.414 (inactive) in assay [4] and 0.354 (inactive) in assay [5].
Turning to `CCOC(=O)[C@H]1CC=C2C(=O)Oc3ccccc3[C@@H]21`, the values for the composite z-score (in assay [1]; in the assay with XIP peptide (Xip251-270)) were 0.23 (inactive) and 0.637, respectively. The z-score in assay [2] was -0.654; in assay [3], -2.72 (inactive); in assay [4] it was 0.466 (inactive); in assay [5], 0.0685 (inactive).
